{"source": "the supplement of paper PMC8728848", "binders": {"B1": {"name": "PNA (Arachis hypogaea), P02872 (protein)", "chain": "MKPFCVFLTFFLLLAASSKKVDSAETVSFNFNSFSEGNPAINFQGDVTVLSNGNIQLTNLNKVNSVGRVLYAMPVRIWSSATGNVASFLTSFSFEMKDIKDYDPADGIIFFIAPEDTQIPAGSIGGGTLGVSDTKGAGHFVGVEFDTYSNSEYNDPPTDHVGIDVNSVDSVKTVPWNSVSGAVVKVTVIYDSSTKTLSVAVTNDNGDITTIAQVVDLKAKLPERVKFGFSASGSLGGRQIHLIRSWSFTSTLITTTRRSIDNNEKKIMNMASA"}}, "assay_in_all_cases": "glycan array binding signal (z-score within array); higher = stronger binding", "conditions_in_all_cases": "glycan notation: IUPAC condensed, linker removed", "key": {"[1]": {"target": "Fuc(a1-2)Gal(b1-3)[Fuc(a1-4)]GlcNAc(b1-3)[Gal(b1-4)GlcNAc(b1-6)]Gal(b1-4)Glc", "method_in_brief": "(§1)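 The binding signal is a Z-score computed within each array. Data were drawn from 3228 arrays in the Consortium for Functional Glycomics database, restricted to those with a known protein sequence. Scores were averaged over arrays of the same protein sequence at different concentrations or buffers, and over linkers, and negative values can be taken as non-binding.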"}, "[2]": {"target": "Fuc(a1-2)Gal(b1-4)GlcNAc(b1-2)Man(a1-3)[Fuc(a1-2)Gal(b1-4)GlcNAc(b1-2)Man(a1-6)]Man(b1-4)GlcNAc(b1-4)GlcNAc", "method_in_brief": "as §1"}, "[3]": {"target": "Fuc(a1-2)Gal(b1-4)GlcNAc(b1-3)Gal(b1-4)GlcNAc", "method_in_brief": "as §1"}, "[4]": {"target": "Fuc(a1-2)Gal3S(b1-4)GlcNAc", "method_in_brief": "as §1"}, "[5]": {"target": "Fuc(a1-2)[Gal(a1-3)]Gal(b1-4)[Fuc(a1-3)]Glc", "method_in_brief": "as §1"}, "[6]": {"target": "Fuc(a1-2)[GalNAc(a1-3)]Gal(b1-4)GlcNAc(b1-3)GalNAc", "method_in_brief": "as §1"}, "[7]": {"target": "Fuc(a1-3)[3dGal(b1-4)]Glc", "method_in_brief": "as §1"}, "[8]": {"target": "Fuc(a1-3)[Gal(b1-4)]GlcNAc(b1-2)Man(a1-3)[Fuc(a1-3)[Gal(b1-4)]GlcNAc(b1-2)Man(a1-6)]Man(b1-4)GlcNAc(b1-4)GlcNAc", "method_in_brief": "as §1"}, "[9]": {"target": "Fuc(a1-3)[Gal(b1-4)]GlcNAc(b1-2)Man(a1-3)[Fuc(a1-3)[Gal(b1-4)]GlcNAc(b1-2)Man(a1-6)]Man(b1-4)GlcNAc(b1-4)[Fuc(a1-6)]GlcNAc", "method_in_brief": "as §1"}, "[10]": {"target": "Fuc(a1-3)[Gal3S(b1-4)]Glc", "method_in_brief": "as §1"}, "Fuc(a1-6)GlcNAc": {"target": "Fuc(a1-6)GlcNAc", "method_in_brief": "as §1"}, "Gal(a1-2)Gal": {"target": "Gal(a1-2)Gal", "method_in_brief": "as §1"}, "[11]": {"target": "Gal(a1-3)Gal(b1-4)GlcNAc(b1-2)Man", "method_in_brief": "as §1"}, "Gal(b1-3)Gal(b1-4)GlcNAc": {"target": "Gal(b1-3)Gal(b1-4)GlcNAc", "method_in_brief": "as §1"}, "[12]": {"target": "Gal(b1-3)GalNAc(a1-3)[Fuc(a1-2)]Gal(b1-4)Glc", "method_in_brief": "as §1"}, "[13]": {"target": "Gal(b1-3)GalNAc(a1-3)[Fuc(a1-2)]Gal(b1-4)GlcNAc", "method_in_brief": "as §1"}, "Gal(b1-3)GalNAc(b1-3)Gal": {"target": "Gal(b1-3)GalNAc(b1-3)Gal", "method_in_brief": "as §1"}, "[14]": {"target": "Gal(b1-3)GalNAc(b1-3)Gal(a1-4)Gal(b1-4)Glc", "method_in_brief": "as §1"}, "[15]": {"target": "Gal(b1-3)GalNAc(b1-4)Gal(b1-4)Glc", "method_in_brief": "as §1"}, "[16]": {"target": "Gal(b1-3)GalNAc(b1-4)Gal3S(b1-4)Glc", "method_in_brief": "as §1"}, "[17]": {"target": "Gal(b1-3)GalNAc(b1-4)[Neu5Ac(a2-3)]Gal(b1-4)Glc", "method_in_brief": "as §1"}, "[18]": {"target": "Gal(b1-3)GalNAc(b1-4)[Neu5Gc(a2-3)]Gal(b1-4)Glc", "method_in_brief": "as §1"}, "[19]": {"target": "Gal(b1-3)GlcNAc(b1-3)Gal(b1-4)Glc", "method_in_brief": "as §1"}, "[20]": {"target": "Gal(b1-3)[GlcNAc(b1-6)]GalNAc", "method_in_brief": "as §1"}, "[21]": {"target": "Gal(b1-4)GlcNAc(b1-2)Man(a1-3)[GlcNAc(b1-4)][Gal(b1-4)GlcNAc(b1-2)Man(a1-6)]Man(b1-4)GlcNAc(b1-4)GlcNAc", "method_in_brief": "as §1"}, "[22]": {"target": "Gal(b1-4)GlcNAc(b1-2)Man(a1-6)Man(b1-4)GlcNAc(b1-4)GlcNAc", "method_in_brief": "as §1"}, "[23]": {"target": "Gal(b1-4)GlcNAc(b1-2)[Gal(b1-4)GlcNAc(b1-4)]Man(a1-3)[Gal(b1-4)GlcNAc(b1-2)Man(a1-6)]Man(b1-4)GlcNAc(b1-4)GlcNAc", "method_in_brief": "as §1"}, "[24]": {"target": "Gal(b1-4)GlcNAc(b1-2)[Gal(b1-4)GlcNAc(b1-6)]Man(a1-6)[Gal(b1-4)GlcNAc(b1-2)Man(a1-3)]Man(b1-4)GlcNAc(b1-4)[Fuc(a1-6)]GlcNAc", "method_in_brief": "as §1"}, "Gal(b1-4)GlcNAc(b1-3)Fuc": {"target": "Gal(b1-4)GlcNAc(b1-3)Fuc", "method_in_brief": "as §1"}, "[25]": {"target": "Gal(b1-4)GlcNAc(b1-3)[Fuc(a1-3)GlcNAc(b1-6)]Gal(b1-4)Glc", "method_in_brief": "as §1"}, "[26]": {"target": "Gal(b1-4)GlcNAc(b1-3)[Gal(b1-4)GlcNAc(b1-6)]Gal(b1-4)GlcNAc", "method_in_brief": "as §1"}, "[27]": {"target": "Gal(b1-4)GlcNAc(b1-3)[Gal(b1-4)GlcNAc(b1-6)]Gal(b1-4)GlcNAc(b1-3)[Gal(b1-4)GlcNAc(b1-6)]Gal(b1-4)GlcNAc(b1-3)[Gal(b1-4)GlcNAc(b1-6)]Gal(b1-4)GlcNAc(b1-3)[Gal(b1-4)GlcNAc(b1-6)]Gal(b1-4)GlcNAc(b1-3)Gal(b1-4)Glc", "method_in_brief": "as §1"}, "[28]": {"target": "Gal(b1-4)GlcNAc(b1-6)[Gal(b1-3)]GalNAc", "method_in_brief": "as §1"}, "[29]": {"target": "Gal3S(b1-4)[Fuc(a1-3)]Glc", "method_in_brief": "as §1"}, "Gal6S(b1-3)GlcNAc6S": {"target": "Gal6S(b1-3)GlcNAc6S", "method_in_brief": "as §1"}, "Gal6S(b1-4)Glc": {"target": "Gal6S(b1-4)Glc", "method_in_brief": "as §1"}, "[30]": {"target": "GalNAc(b1-3)Gal(a1-4)Gal(b1-4)GlcNAc", "method_in_brief": "as §1"}, "[31]": {"target": "GalNAc(b1-4)Gal3S(b1-4)Glc", "method_in_brief": "as §1"}, "Glc(a1-2)Glc": {"target": "Glc(a1-2)Glc", "method_in_brief": "as §1"}}, "note": "Shown is part of a subset that was picked to be rich in the strongest signals.", "data": [{"binder": "B1", "values": [{"measurement": "glycan array binding signal (z-score)", "setting": "[1]", "value": -0.127}, {"measurement": "glycan array binding signal (z-score)", "setting": "[2]", "value": -0.116}, {"measurement": "glycan array binding signal (z-score)", "setting": "[3]", "value": -0.144}, {"measurement": "glycan array binding signal (z-score)", "setting": "[4]", "value": -0.183}, {"measurement": "glycan array binding signal (z-score)", "setting": "[5]", "value": -0.09}, {"measurement": "glycan array binding signal (z-score)", "setting": "[6]", "value": -0.177}, {"measurement": "glycan array binding signal (z-score)", "setting": "[7]", "value": -0.195}, {"measurement": "glycan array binding signal (z-score)", "setting": "[8]", "value": -0.106}, {"measurement": "glycan array binding signal (z-score)", "setting": "[9]", "value": -0.162}, {"measurement": "glycan array binding signal (z-score)", "setting": "[10]", "value": -0.195}, {"measurement": "glycan array binding signal (z-score)", "setting": "Fuc(a1-6)GlcNAc", "value": -0.195}, {"measurement": "glycan array binding signal (z-score)", "setting": "Gal(a1-2)Gal", "value": -0.169}, {"measurement": "glycan array binding signal (z-score)", "setting": "[11]", "value": -0.115}, {"measurement": "glycan array binding signal (z-score)", "setting": "Gal(b1-3)Gal(b1-4)GlcNAc", "value": -0.001}, {"measurement": "glycan array binding signal (z-score)", "setting": "[12]", "value": 6}, {"measurement": "glycan array binding signal (z-score)", "setting": "[13]", "value": 8.53}, {"measurement": "glycan array binding signal (z-score)", "setting": "Gal(b1-3)GalNAc(b1-3)Gal", "value": 5.33}, {"measurement": "glycan array binding signal (z-score)", "setting": "[14]", "value": 3.33}, {"measurement": "glycan array binding signal (z-score)", "setting": "[15]", "value": 7.85}, {"measurement": "glycan array binding signal (z-score)", "setting": "[16]", "value": 9.11}, {"measurement": "glycan array binding signal (z-score)", "setting": "[17]", "value": 3.91}, {"measurement": "glycan array binding signal (z-score)", "setting": "[18]", "value": 4.74}, {"measurement": "glycan array binding signal (z-score)", "setting": "[19]", "value": 0.203}, {"measurement": "glycan array binding signal (z-score)", "setting": "[20]", "value": 3.79}, {"measurement": "glycan array binding signal (z-score)", "setting": "[21]", "value": -0.309}, {"measurement": "glycan array binding signal (z-score)", "setting": "[22]", "value": -0.171}, {"measurement": "glycan array binding signal (z-score)", "setting": "[23]", "value": -0.118}, {"measurement": "glycan array binding signal (z-score)", "setting": "[24]", "value": -0.186}, {"measurement": "glycan array binding signal (z-score)", "setting": "Gal(b1-4)GlcNAc(b1-3)Fuc", "value": -0.195}, {"measurement": "glycan array binding signal (z-score)", "setting": "[25]", "value": -0.247}, {"measurement": "glycan array binding signal (z-score)", "setting": "[26]", "value": -0.153}, {"measurement": "glycan array binding signal (z-score)", "setting": "[27]", "value": 4.16}, {"measurement": "glycan array binding signal (z-score)", "setting": "[28]", "value": 5.42}, {"measurement": "glycan array binding signal (z-score)", "setting": "[29]", "value": -0.222}, {"measurement": "glycan array binding signal (z-score)", "setting": "Gal6S(b1-3)GlcNAc6S", "value": -0.244}, {"measurement": "glycan array binding signal (z-score)", "setting": "Gal6S(b1-4)Glc", "value": -0.174}, {"measurement": "glycan array binding signal (z-score)", "setting": "[30]", "value": -0.197}, {"measurement": "glycan array binding signal (z-score)", "setting": "[31]", "value": -0.195}, {"measurement": "glycan array binding signal (z-score)", "setting": "Glc(a1-2)Glc", "value": -0.195}]}]}
